# Measurements published in PubChem BioAssay (Tox21).
# Inconclusive results are not listed. Where a call stands in place of a potency, no number is given. Calls of active or inactive are those of the source. Unless noted, calls come from the whole dose curve; as a rule, active = well fitted curve in the direction sought with a large enough effect in the repeat runs; inconclusive = weak or mixed curves; inactive = no such curve, though single readings can be large; an effect the other way counts as inactive or inconclusive.
# Assays:
# [1] = target: Retinoic acid receptor RXR-alpha (Homo sapiens) (UniProt P19793); test: qHTS assay to identify small molecule agonists of the RXR signaling pathway (AID 1159527; calls by dose curve; note: nearly all actives have a fitted effect of over 35% in size); conditions: HEK293T RXRa-UAS-bla, beta-lactamase ratio, 16 h; series mostly up to 76.8 µM
# Chain of Retinoic acid receptor RXR-alpha (Homo sapiens) (P19793 whole entry, looked up): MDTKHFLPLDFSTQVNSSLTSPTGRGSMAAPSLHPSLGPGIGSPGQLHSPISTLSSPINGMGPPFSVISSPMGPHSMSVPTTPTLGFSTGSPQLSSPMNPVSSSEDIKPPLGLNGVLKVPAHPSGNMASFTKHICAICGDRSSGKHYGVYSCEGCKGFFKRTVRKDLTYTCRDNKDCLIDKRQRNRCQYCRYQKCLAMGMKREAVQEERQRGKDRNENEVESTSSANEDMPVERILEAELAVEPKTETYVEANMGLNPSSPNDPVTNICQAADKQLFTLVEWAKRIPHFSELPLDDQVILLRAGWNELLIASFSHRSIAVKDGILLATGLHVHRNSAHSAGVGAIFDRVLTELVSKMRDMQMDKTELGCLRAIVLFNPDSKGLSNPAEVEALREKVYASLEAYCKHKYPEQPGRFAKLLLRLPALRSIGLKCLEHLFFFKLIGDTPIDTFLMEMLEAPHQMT
# Outline: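 GeneBLAzer RXR-alpha-UAS-bla HEK 293T cells in medium with 2% charcoal-stripped FBS, pre-incubated 5 hr at 37 C, then exposed to compounds 16 hr. Beta-lactamase reporter read by FRET substrate, 2 hr room temperature, 460/530 nm emission.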
# [2] = qHTS assay to identify small molecule antagonists of the retinoid acid receptor (RAR) signaling pathway - cell viability counter screen (AID 1159551); conditions: C3RL4 cells viability, ATP luminescence (CellTiter-Glo), 6 h; series mostly up to 92.4 µM; note: nearly all actives have a fitted effect of over 35% in size
# Outline: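 Retinol-stimulated (1 uM final) C3RL4 cells, compound 6 h, 37 C; readout CellTiter-Glo luminescence (ATP) after 30 min RT incubation.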
# [3] = qHTS assay to identify small molecule antagonists of the estrogen related receptor (ERR) signaling pathway from Tox21 library - cell viability counter screen (AID 1224834); conditions: ERR reporter cells viability, CellTiter-Fluor, 17.5 h; series mostly up to 92.4 µM; note: nearly all actives have a fitted effect of over 30% in size; note: potency is the fitted concentration of half-maximal effect
# Outline: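 After 17.5 h of compound exposure at 37 C, ERR cells are incubated with CellTiter-Fluor for 30 min and fluorescence intensity serves as the viability measure.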
# [4] = target: Luciferin 4-monooxygenase (Photinus pyralis) (UniProt P08659); test: qHTS assay to identify small molecule inhibitors of firefly luciferase (AID 1224835); note: nearly all actives have a fitted effect of over 25% in size; note: potency is the fitted concentration of half-maximal effect; conditions: purified P. pyralis luciferase, luminescence inhibition; series mostly up to 115 µM
# Chain of Luciferin 4-monooxygenase (Photinus pyralis) (P08659 whole entry, looked up): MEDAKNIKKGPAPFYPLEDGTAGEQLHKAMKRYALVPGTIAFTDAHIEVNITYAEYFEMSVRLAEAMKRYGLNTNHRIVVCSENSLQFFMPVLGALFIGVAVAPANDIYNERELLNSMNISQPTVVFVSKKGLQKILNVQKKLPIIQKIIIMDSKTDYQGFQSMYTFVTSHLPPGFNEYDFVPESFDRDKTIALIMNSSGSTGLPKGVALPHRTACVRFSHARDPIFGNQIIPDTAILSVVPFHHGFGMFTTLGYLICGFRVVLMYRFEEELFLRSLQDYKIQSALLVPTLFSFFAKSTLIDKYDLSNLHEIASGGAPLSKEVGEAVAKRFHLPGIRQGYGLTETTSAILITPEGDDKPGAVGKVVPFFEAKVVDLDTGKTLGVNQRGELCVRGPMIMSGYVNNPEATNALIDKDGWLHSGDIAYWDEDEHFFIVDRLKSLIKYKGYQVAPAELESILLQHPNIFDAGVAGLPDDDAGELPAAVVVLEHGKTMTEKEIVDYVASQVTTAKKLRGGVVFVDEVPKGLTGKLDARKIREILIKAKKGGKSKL
# Outline: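 Inhibition of purified Photinus luciferase is measured by luminescence. Substrate levels (D-luciferin, ATP) sit at their KM values. Each compound is tested in a concentration series.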
# [5] = qHTS assay to identify small molecule agonists of the constitutive androstane receptor (CAR) signaling pathway - cell viability counter screen (AID 1224836); conditions: HepG2-CYP2B6-hCAR viability, CellTiter-Fluor, 23 h, PK11195 added to every well; series mostly up to 92.4 µM; note: nearly all actives have a fitted effect of over 45% in size
# Outline: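 HepG2 cells stably carrying hCAR and a CYP2B6-2.2kb reporter were plated 4 h, then given compounds at 15 concentrations plus PK11195 (final 0.75 uM). After 23 h at 37 C, viability was read by CellTiter-Fluor fluorescence.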
# [6] = qHTS assay to identify small molecule antagonists of the constitutive androstane receptor (CAR) signaling pathway - cell viability counter screen (AID 1224837); conditions: HepG2-CYP2B6-hCAR viability, CellTiter-Fluor, 23 h, co-treated with 50 nM CITCO; series mostly up to 92.4 µM; note: nearly all actives have a fitted effect of over 45% in size
# Outline: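 Counter screen run in HepG2-CYP2B6-hCAR cells: 4 hr settle, compound titration (15 concentrations) with 50 nM CITCO, 23 hr at 37 C/5% CO2, CellTiter-Fluor fluorescence.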
# [7] = target: Nuclear receptor subfamily 1 group I member 3 (Homo sapiens) (UniProt Q14994); test: qHTS assay to identify small molecule antagonists of the constitutive androstane receptor (CAR) signaling pathway (AID 1224838); conditions: HepG2-CYP2B6-hCAR luciferase, CITCO-stimulated, 24 h; series mostly up to 92.4 µM; note: nearly all actives have a fitted effect of over 40% in size
# Chain of Nuclear receptor subfamily 1 group I member 3 (Homo sapiens) (Q14994 whole entry, looked up): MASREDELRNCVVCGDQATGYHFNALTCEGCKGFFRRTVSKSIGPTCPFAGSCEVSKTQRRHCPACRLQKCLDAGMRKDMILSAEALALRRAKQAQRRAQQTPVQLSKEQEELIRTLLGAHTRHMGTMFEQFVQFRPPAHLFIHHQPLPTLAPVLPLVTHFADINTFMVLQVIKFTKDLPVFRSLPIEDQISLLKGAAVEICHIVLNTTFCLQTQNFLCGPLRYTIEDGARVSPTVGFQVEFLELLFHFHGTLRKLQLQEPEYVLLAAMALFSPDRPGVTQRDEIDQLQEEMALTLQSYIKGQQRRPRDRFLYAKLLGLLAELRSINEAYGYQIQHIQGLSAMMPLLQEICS
# Outline: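 Cell line: HepG2 double-stable for hCAR and CYP2B6-2.2kb reporter. Agonist: CITCO, 50 nM final. Compounds: 15 concentrations, 24 h, 37 C. Detection: ONE-Glo luminescence.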
# [8] = target: Nuclear receptor subfamily 1 group I member 3 (Homo sapiens) (UniProt Q14994); test: qHTS assay to identify small molecule agonists of the constitutive androstane receptor (CAR) signaling pathway (AID 1224839); conditions: HepG2 hCAR CYP2B6-luciferase, agonist mode, 24 h; series mostly up to 92.4 µM; note: nearly all actives have a fitted effect of over 15% in size; note: potency is the fitted concentration of half-maximal effect
# Outline: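 HepG2 cells stably expressing hCAR and a CYP2B6-2.2kb luciferase reporter were treated with compounds at 15 concentrations plus 0.75 uM PK11195 (final) for 24 h at 37 C; luminescence was read after ONE-Glo addition.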
# [9] = qHTS assay to identify small molecule antagonists of the estrogen related receptor signaling pathway with the pleiotropic PPARgamma coactivator (PGC) from Tox21 10K library - cell viability counter screen (AID 1224840; active = well fitted cell-killing curve with a large enough effect in the repeat runs, not every such curve was filed as active; note: nearly all actives have a fitted effect of over 40% in size); conditions: PGC/ERR reporter cells viability, CellTiter-Fluor, 17.5 h; series mostly up to 92.4 µM
# Outline: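 Following seeding of 2,000 PGC/ERR cells/well and 6 hours' incubation, test compounds were delivered in DMSO. The plates then sat 17.5 hours at 37 C before a fluorogenic live-cell protease reagent (CellTiter-Fluor) was read after 30 min.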
# [10] = qHTS assay to identify small molecule agonists of the RXR signaling pathway - cell viability counter screen (AID 1159529); conditions: RXR-alpha-bla HEK293T viability, CellTiter-Glo, 16 h; series mostly up to 76.8 µM; note: nearly all actives have a fitted effect of over 50% in size
# Outline: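 RXR-alpha-UAS-bla HEK 293T cells in medium with 2% charcoal-stripped FBS were preincubated 5 hr, then exposed to compounds for 16 hr at 37 C. Viability was read as CellTiter-Glo luminescence after 30 min at room temperature.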
# [11] = qHTS assay to identify small molecule antagonists of the retinoic acid receptor (RAR) signaling pathway (AID 1159552; note: nearly all actives have a fitted effect of over 50% in size); conditions: C3RL4 RARE luciferase reporter, retinol-stimulated, 6 h; series mostly up to 92.4 µM
# Outline: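 RARE-luc C3RL4 cells; cpds + 1 uM (final) retinol, 6 hr, 37 C/5% CO2; luciferase reagent, 30 min RT, luminescence readout. Inhibitors of retinol-driven signal scored.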
# [12] = qHTS assay to identify small molecule agonists of the retinoic acid receptor (RAR) signaling pathway (AID 1159553); conditions: C3RL4 RARE luciferase reporter, agonist, 6 h; series mostly up to 73.3 µM
# Outline: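 Reporter readout comes from luciferase under RARE control in C3RL4 cells; compound exposure lasts 6 hr at 37 C in 5% CO2, and luminescence is recorded following a 30 min room-temperature incubation with reagent.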
# [13] = qHTS assay to identify small molecule antagonists of the estrogen related receptor signaling pathway with the pleiotropic PPARgamma coactivator (PGC) from Tox21 10K library (AID 1224841; call rule not given here; note: actives are mostly falling curves and most rising ones were filed inactive; nearly all actives have a fitted effect of over 50% in size); conditions: PGC/ERR reporter cell line, ONE-Glo luciferase, 18 h; series mostly up to 92.4 µM
# Outline: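 qHTS antagonist format: PGC/ERR cells, 2k/well, compound in DMSO by pin transfer after 6 h attachment, 18 h treatment at 37 C, One-Glo luminescence read at 30 min.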
# [14] = qHTS assay to identify small molecule agonists of the estrogen related receptor signaling pathway with the pleiotropic PPARgamma coactivator (PGC) from Tox21 10K library (AID 1224842); conditions: PGC/ERR reporter cell line, luciferase ONE-Glo, 18 h; series mostly up to 92.4 µM; note: nearly all actives have a fitted effect of over 15% in size
# Outline: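 Luminescence from One-Glo (30 min, room temperature) measured after PGC/ERR cells had 18 h at 37 C with pinned compound (23 nL in DMSO). Cells had been seeded at 2,000 per well and pre-incubated 6 h.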
# [15] = qHTS assay to identify small molecule antagonists of the estrogen related receptor (ERR) signaling pathway - cell viability counter screen (AID 1224818); conditions: ERR reporter cell line viability counter screen; series mostly up to 46.1 µM
# Outline: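 After a 6 h pre-incubation, ERR cells were dosed by pin tool with compounds, positive/negative controls or DMSO alone. Following 17.5 h at 37 C and 30 min with CellTiter-Fluor, fluorescence was recorded.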
# [16] = qHTS assay to identify small molecule agonists of the estrogen related receptor (ERR) signaling pathway (AID 1224820); conditions: ERR reporter cell line, luciferase agonist mode; series mostly up to 46.1 µM
# Outline: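 Cells: ERR line from NTP, 2,000/well. Pre-incubation 6 h, 37 C/5% CO2. Compound (DMSO) pin transfer, 18 h 37 C. One-Glo, 30 min RT, luminescence.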
# [17] = qHTS assay to identify small molecule antagonists of the estrogen related receptor signaling pathway with the pleiotropic PPARgamma coactivator (PGC) cell viability counter screen (AID 1224822); conditions: ERR/PGC reporter cell line viability counter screen; series mostly up to 46.1 µM
# Outline: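 PGC/ERR cells were plated at 2,000 per well and allowed 6 h to settle before compound addition. Following 17.5 h at 37 C, CellTiter-Fluor reagent was added and fluorescence was read 30 min later.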
# [18] = qHTS assay to identify small molecule agonists of the estrogen related receptor signaling pathway with the pleiotropic PPARgamma coactivator (PGC) (AID 1224823); conditions: ERR/PGC reporter cell line, luciferase agonist mode; series mostly up to 46.1 µM
# Outline: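 Steps: plate PGC/ERR cells at 2,000 cells/well; incubate 6 h, 37 C/5% CO2; pin-transfer compounds (DMSO); incubate 18 h, 37 C; add One-Glo; 30 min RT; read luminescence.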
Compound,Potency [1],outcome [2],Potency [3],Potency [4],outcome [5],outcome [6],Potency [7],Potency [8],outcome [9],Potency [10],Potency [11],Potency [12],Potency [13],Potency [14],outcome [15],outcome [16],outcome [17],outcome [18]
[O-][N+](=Nc1ccccc1)c1ccccc1,inactive,inactive,inactive,11.3 µM (active),inactive,inactive,inactive,30.6 µM (active),inactive,–,–,–,–,–,–,–,–,–
CCCCNc1ccccc1,–,inactive,inactive,inactive,inactive,inactive,inactive,inactive,inactive,inactive,inactive,inactive,–,–,–,–,–,–
COC[C@H](c1ccc(C(F)(F)F)cc1)N1CCN(C2(C)CCN(C(=O)c3c(C)ncnc3C)CC2)C[C@H]1C,inactive,inactive,inactive,inactive,–,inactive,inactive,inactive,inactive,–,–,–,inactive,inactive,–,–,–,–
CCCCCCC(CCCCCCCCCCC(=O)OCC(COC(C)=O)OC(C)=O)OC(C)=O (configuration not stated),inactive,inactive,inactive,inactive,inactive,inactive,–,–,inactive,–,–,–,–,–,–,–,–,–
CC(C)(C)N(CCO)CCO,–,inactive,inactive,inactive,inactive,inactive,inactive,inactive,inactive,inactive,inactive,inactive,–,–,–,–,–,–
CC(=O)CCc1ccc(O)cc1,inactive,inactive,inactive,inactive,–,inactive,–,–,inactive,–,–,–,–,–,–,–,–,–
CN(C)C(=O)C(CCN1CCC(O)(c2ccc(Cl)cc2)CC1)(c1ccccc1)c1ccccc1,–,inactive,26.6 µM (active),inactive,–,–,–,–,–,inactive,inactive,inactive,inactive,inactive,inactive,inactive,inactive,inactive
CCCCN(CCO)CCO,inactive,–,inactive,inactive,–,inactive,inactive,inactive,inactive,–,–,–,inactive,inactive,–,–,–,–
Cc1c(F)cc2c(=O)c(C(=O)O)cn3c2c1CCC3C (configuration not stated),inactive,–,–,inactive,inactive,inactive,inactive,inactive,inactive,–,–,–,–,inactive,–,–,–,–
NC(CS)C(=O)O (configuration not stated),inactive,inactive,inactive,inactive,inactive,inactive,–,–,inactive,–,–,–,–,–,–,–,–,–
CCC(C)OC(=O)N1CCCCC1CCO (configuration not stated),–,inactive,inactive,inactive,inactive,inactive,inactive,inactive,inactive,inactive,inactive,inactive,inactive,inactive,–,–,–,–
COC(=O)[C@H]1[C@H]2C[C@@H]3c4[nH]c5cc(OC)ccc5c4CCN3C[C@H]2C[C@@H](OC(=O)COc2ccc(OC)cc2)[C@@H]1OC,–,inactive,inactive,inactive,inactive,inactive,inactive,inactive,inactive,inactive,inactive,inactive,inactive,inactive,–,–,–,–
CC(C)(O)C(=O)c1ccc(OCCO)cc1,inactive,inactive,inactive,inactive,–,inactive,–,–,inactive,–,–,–,–,–,–,–,–,–
